ATXN2 expr inh = Primary qHTS for Inhibitors of ATXN expression; AID 1745845, 2022; Potency, µM (top dose mostly 57 µM), for the others: top-dose activity change, negative = inhibition, actives largely listed as inhibitors; 360,000 tested, 0.72% active; HEK-293 ATXN2-luciferase reporter, luminescence, 24 h; further: potency means the concentration at half of the fitted maximal effect; on the % scale 0 is the no-effect control and ±100 the full control effect; nearly all actives have a fitted effect of over 55% in size
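qHTS (up to 57 uM final) was run with 24 h compound exposure of reporter cells at 37 °C. Each well was multiplexed: SteadyGlo luminescence measured ATXN2-luciferase expression after a fluorogenic Gly-Phe-AFC viability readout (25 uM final).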
Giardia kill = Small Molecules that selectively kill Giardia lamblia: qHTS; Giardia lamblia trophozoite viability; activity change, % at 7.66 µM, hits read low; 340,000 tested, 0.15% active; in the data active means activity change below about -80%; inconclusive means between about -30% and that limit;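 further: parasites exposed to compound for two days anaerobically before the ATP read; on the % scale 0 is the no-effect control and ±100 the full control effect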
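ATP-content bioluminescence gauges trophozoite survival. Cells (100/well) receive compound and incubate anaerobically for 48 hrs at 37 deg C; detection reagent follows for 15-30 min at room temperature.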
TGFb inhibitor = qHTS for Inhibitors of TGF-b. HepG2 CAGA-GFP TGF-b/SMAD3 reporter, GFP fluorescence, 18 h; TGF-beta stimulated, 500 pg/mL final. Potency, µM (titrated, usually from 46.1 µM), inactives show at the top dose activity, negative = inhibition, usual class: inhibitors. 410,000 tested, 1.2% active; further: potency means the concentration at half of the fitted maximal effect; on the % scale 0 is the no-effect control and ±100 the full control effect; nearly all actives have a fitted effect of over 65% in size
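TGF-beta reporter screen: HEPG2 CAGA-GFP, 1% FBS, 500 pg/mL TGF-beta final, 18 h; per-cell GFP summed per well; curves fitted and categorized by class.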
uPA surface inh = qHTS for Inhibitors of Cell Surface uPA Generation | cell surface uPA generation assay, qHTS | Potency, µM (doses to about 38.3 µM), for the others: top-dose activity change, negative = inhibition, actives largely listed as inhibitors | 330,000 tested, 0.31% active; active means well fitted inhibition curve with a large enough effect; inconclusive means small, poorly fitted or top-dose-only effect; inactive means no such curve, though single readings can be large or run the other way; tested in mouse RAW 264.7 cells; further: potency means the concentration at half of the fitted maximal effect; on the % scale 0 is the no-effect control and ±100 the full control effect; nearly all actives have a fitted effect of over 55% in size
HepG2 viability = qHTS for Inhibitors of TGF-b: Cytotox Counterscreen; HepG2 CAGA-GFP viability, ATP luminescence, 18 h; Potency, µM (top dose mostly 46.1 µM), for the others: top-dose activity change, negative = cytotoxicity, usual class: cytotoxic; 410,000 tested, 0.76% active; AID 588856, 2011; further: potency means the concentration at half of the fitted maximal effect
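HepG2 CAGA-GFP cells (1000/well, DMEM with 1% FBS) received compound, then TGF-beta at 500 pg/mL final, and were incubated 18 hours at 37 degrees C. Viability was read by CellTiter-Glo luminescence. Media-only wells were set as complete cell-killing and DMSO as no toxicity.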
S2 tox = Viability Counterscreen for Primary qHTS for Inhibitors of ATXN expression; S2 cells (HEK-293 line with an ATXN2-luciferase reporter) viability, CellTiter-Fluor protease fluorescence, 24 h; Potency, µM (doses to about 56.7 µM), actives largely listed as cytotoxic; 400,000 tested, 0.49% active; AID 651635, 2014; further: potency means the concentration at half of the fitted maximal effect; nearly all actives have a fitted effect of over 40% in size
* = called active by the depositor; i = inactive; u = inconclusive; x = no result shown. Shown are actives, neighbours in structure and some others; about 2.6% of the full set was active somewhere. Unless noted, the call rests on the fitted dose curve; in most records, active means well fitted curve in the direction sought with a large enough effect; inconclusive means small, poorly fitted or top-dose-only effect, or another doubt; inactive means no such curve, though single readings can be large; an effect the other way counts as inactive or inconclusive.

SMILES	ATXN2 expr inh	Giardia kill	TGFb inhibitor	uPA surface inh	HepG2 viability	S2 tox
O=[N+]([O-])c1cc(F)c2cccnc2c1O	x	34	u	-1%	16µM*	u
Cc1cc(N2CCN(C)CC2)nc2ccc(NC(=O)c3ccc(C(C)(C)C)cc3)cc12	u	x	u	x	13µM*	16µM*
COc1cccc(Nc2nc(C(N)Cc3ccc(Cl)cc3)cs2)n1 (stereo not given)	25µM*	x	u	x	-73%	32µM*
CN(C)CC(C)(C)CNC(=O)c1cnn(-c2nccc(-c3ccc4c(c3)OCO4)n2)c1-c1ccco1	x	x	x	x	x	i
CN[C@@H]1CN(c2ccc3c(=O)c(C(=O)O)cn(-c4nccs4)c3n2)C[C@@H]1OC	11µM*	x	x	x	x	x
O=C(Nc1cccc(-c2csc(Nc3ccccc3)n2)c1)c1cc([N+](=O)[O-])cc(C(F)(F)F)c1	-16%	10	u	-8%	-8%	u
CCCN1CNc2c(c(=O)[nH]c(=S)n2CCc2cccc(OC)c2)C1	x	6	x	x	x	x
COC(=O)c1[nH]c2ccc(Br)cc2c1NC(=O)CN1CCN(C2CCCCC2)CC1	18µM*	u	u	-14%	-117%	35µM*
O=C(CN1CCN(S(=O)(=O)c2cccc(Br)c2)CC1)NCCc1cccs1	-5%	-3	-30%	-2%	-5%	i
O=C(Nc1ccccc1N1CCN(C(=O)c2ccc(Cl)cc2)CC1)c1ccc([N+](=O)[O-])o1	u	-89*	u	-18%	-14%	u
CCOC(=O)c1sc2nc(CSc3ccccc3)nc(N3CCCN(C)CC3)c2c1C	x	-3	-8%	u	-15%	35µM*
O=C(N/N=C/c1cn(-c2cccs2)nc1-c1ccccc1)c1ccccc1O	0%	-10	11µM*	-16%	-47%	u
Nc1[nH]nc2nc(N3CCCC3)nc(-c3ccccc3)c12	3%	-1	-4%	3%	-3%	i
CCc1ccc(S(=O)(=O)/N=C2\C=C(Nc3cccc(C(=O)O)c3)C(=O)c3ccccc32)cc1	32µM*	3	u	-5%	-89%	25µM*
COC(=O)c1ccccc1NC(=O)COc1ccccc1C(=O)Nc1ccccc1	x	x	u	x	-27%	x
CCCN1C(=O)C(=O)c2cc(Cl)ccc21	u	3	13µM*	5.6µM*	-78%	u
CCC1C(=O)NCCN1Cc1ccc2c(c1)CN(Cc1cccc(OC)c1)CCO2 (stereo not given)	x	x	x	x	x	i
CNc1nc(-c2ccc3c(c2)CCN3C(=O)c2cccc(F)c2)cs1	-6%	-7	-18%	7.1µM*	-28%	u
Cc1cccc(Nc2nc(N)c([N+](=O)[O-])c(N3CCC(C)CC3)n2)c1	-6%	-23	14µM*	-12%	-74%	i
COc1ccc(C(=O)N2CCCc3ccccc32)cc1Br	-5%	0	2%	1%	-4%	0.22µM*
Cc1ccc(C)c(-c2ccc(=O)n(Cc3ccc(F)cc3Cl)n2)c1	-20%	-3	13µM*	-5%	-21%	u
CCS(=O)(=O)c1ncc(Cl)c(C(=O)Nc2ccccc2OC)n1	u	-14	3.5µM*	-12%	-29%	x
CCN1/C(=C/c2cc[n+](C)cc2)C=Cc2cc(C)ccc21	u	4	u	-11%	-15%	x
Cc1cc(C(=O)Nc2cccc(-c3nc(CNC(=O)c4ccccc4C(F)(F)F)c(C)o3)c2)c(C)o1	x	x	x	x	x	i
CC(=O)N1CCN(c2ccc(NC(=O)c3ccc(Br)o3)cc2Cl)CC1	x	2	-11%	4%	-22%	i
CN(C)C=Nc1ccc2nc3c(cc2c1)[nH]c1ccccc13	x	-89*	u	u	-53%	i
COc1cc(OC)cc(C(=O)NCC2Cc3cccc(-c4nc(C)cnc4C)c3O2)c1 (stereo not given)	x	x	x	x	x	i

Screening results deposited in PubChem BioAssay by National Center for Advancing Translational Sciences (NCATS).
